Among the data in PubChem BioAssay (Tox21) are Potency and outcome values, retold here.

Each structure is given as a SMILES string. Values without a mark were called inactive. Inconclusive results are not listed. Calls of active or inactive are those of the source. Unless noted, the call rests on the fitted dose curve; in most records, active means well fitted curve in the direction sought with a large enough effect in the repeat runs; inconclusive means weak or mixed curves; inactive means no such curve, though single readings can be large; an effect the other way counts as inactive or inconclusive.

The nature of assay [1]: qHTS RealTime-Glo MT Cell Viability Assay in HEK293 cells - 0 hour (AID 1224880). Further: nearly all actives have a fitted effect of over 45% in size. Further: potency means the concentration at half of the fitted maximal effect. In outline:
(§1)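 Viable HEK293 cells reduce a cell-permeant prosubstrate; the product diffuses out and is consumed by NanoLuc in the medium to give light. Compounds went in after a 5 h incubation and plates were read over the treatment course.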
In general terms: In qHTS, concentration-response curves come from the screen itself.

Assay [2] can be described thus: A CellTox Green Cytotoxicity Assay to monitor cytotoxicity in HEK293 cells - 32 hour (AID 1224881). Further: nearly all actives have a fitted effect of over 40% in size. An outline of the steps:
(§2)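 Fluorescence intensity, read at 0, 8, 16, 24, 32 and 40 h of compound treatment, reflected dye binding to DNA of dead HEK293 cells; compounds (23 nL, DMSO) were added 5 h after plating cells with reagent.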

A short description of assay [3]: A CellTox Green Cytotoxicity Assay to monitor cytotoxicity in HepG2 cells - 0 hour (AID 1224882). Further: nearly all actives have a fitted effect of over 35% in size. In outline:
(§3)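 Using 1536-well format, dye-containing HepG2 suspension was seeded, allowed 5 h at 37 C/5% CO2, dosed by pintool with compounds, positive and negative controls, and imaged for fluorescence across 40 h.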

A short description of assay [4]: A CellTox Green Cytotoxicity Assay to monitor cytotoxicity in HepG2 cells - 32 hour (AID 1224883). Further: nearly all actives have a fitted effect of over 50% in size. In outline:
as §3

Assay [5] is described as follows: A CellTox Green Cytotoxicity Assay to monitor cytotoxicity in HEK293 cells - 8 hour (AID 1224884). Further: nearly all actives have a fitted effect of over 35% in size. In outline: as §2
A short description of assay [6]: qHTS RealTime-Glo MT Cell Viability Assay in HepG2 cells - 16 hour (AID 1224885). Further: nearly all actives have a fitted effect of over 50% in size. An outline of the steps: (§4)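 Real-time, nonlytic viability: 600 HepG2 cells/well mixed with NanoLuc enzyme plus prosubstrate; 5 h settle, compound (DMSO) added by pintool; luminescence monitored over 40 h at 37 C.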
The nature of assay [7]: qHTS RealTime-Glo MT Cell Viability Assay in HEK293 cells - 24 hour (AID 1224886). Further: top concentration of the series differs between compounds; nearly all actives have a fitted effect of over 50% in size. In outline: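 Cells + reagent dispensed (600 cells/well, HEK293) → 5 h at 37 C/5% CO2 → 23 nL compound in DMSO pinned → 40 h at 37 C → luminescence read at 0, 8, 16, 24, 32, 40 h.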
The nature of assay [8]: qHTS RealTime-Glo MT Cell Viability Assay in HEK293 cells - 8 hour (AID 1224887). Further: top concentration of the series differs between compounds; nearly all actives have a fitted effect of over 50% in size. An outline of the steps: as §1
The nature of assay [9]: A CellTox Green Cytotoxicity Assay to monitor cytotoxicity in HEK293 cells - 16 hour (AID 1224888). Further: nearly all actives have a fitted effect of over 35% in size. In outline: as §2
A short description of assay [10]: qHTS RealTime-Glo MT Cell Viability Assay in HepG2 cells - 0 hour (AID 1224889). Further: nearly all actives have a fitted effect of over 50% in size. Further: potency means the concentration at half of the fitted maximal effect. In outline: as §4
The nature of assay [11]: A CellTox Green Cytotoxicity Assay to monitor cytotoxicity in HepG2 cells - 8 hour (AID 1224890). Further: nearly all actives have a fitted effect of over 45% in size. In outline:
as §3

Assay [12] can be described thus: qHTS assay to identify small molecule antagonists of the estrogen receptor alpha (ER-alpha) signaling pathway using the BG1 cell line in the presence of 0.1 nM 17-beta-estradiol - cell viability counter screen (AID 1259241). Further: nearly all actives have a fitted effect of over 40% in size. An outline of the steps: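 The cell line endogenously expresses full-length ER-alpha and carries four EREs driving luciferase. Cells are cultured 5 days hormone-free, treated 22 hr with compounds and 0.1 nM estradiol, then viability is read by fluorescence.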

Assay [13] in a line: qHTS assay to identify small molecule antagonists of the androgen receptor (AR) signaling pathway using the MDA cell line in the presence of 0.5 nM R1881 - cell viability counter screen (AID 1259242). Further: nearly all actives have a fitted effect of over 45% in size. In outline:
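Viability of MDA-kb2 cells was multiplexed with the luciferase AR readout; after 16 hr with compounds and R1881 at 0.5 nM final, CellTiter-Fluor fluorescence was recorded.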

Assay [14] deals with Estrogen receptor (Homo sapiens) (UniProt P03372). Put plainly: qHTS assay to identify small molecule antagonists of the estrogen receptor alpha (ER-alpha) signaling pathway using the BG1 cell line in the presence of 0.1 nM 17-beta-estradiol (AID 1259244). Further: nearly all actives have a fitted effect of over 50% in size. In outline:
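Estradiol at 0.1 nM (final) stimulates the endogenous ER-alpha of VM7Luc4E2 cells carrying an ERE-driven luciferase; compounds are co-incubated 22 h at 37C and luciferase output quantified by luminescence.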

Assay [15] can be described thus: qHTS assay to identify small molecule HDAC inhibitors (AID 1259364).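 Further: wild-type HCT-116 cells with endogenous class I/II HDAC activity; top concentration of the series differs between compounds; nearly all actives have a fitted effect of over 45% in size.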 In outline: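 Read-out: luminescence of HDAC-Glo I/II reagent, 30 min RT, reflecting class I/II deacetylase activity in whole HCT-116 cells pre-exposed 2 h to DMSO-dissolved compounds.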
Assay [16] can be described thus: qHTS assay to identify small molecule HDAC inhibitors - cell viability counter screen (AID 1259365). An outline of the steps:
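Viability readout: CellTiter-Glo luminescence. Wild-type HCT-116 cells, 2hr compound treatment following overnight attachment at 37 C.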

Assay [17] can be described thus: qHTS assay to identify small molecule agonists of the sonic hedgehog signaling (Shh) pathway - cell viability counter screen (AID 1259366). Further: nearly all actives have a fitted effect of over 50% in size. In outline: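 Viability measured fluorometrically (CellTiter-Fluor, 1hr, 37C) in 3T3 Gli1-Luc reporter cells after 23hr compound exposure within a 24hr incubation at 37C/5% CO2.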
Assay [18] is described as follows: qHTS assay to identify small molecule antagonists of the sonic hedgehog signaling (Shh) pathway - cell viability counter screen (AID 1259367). Further: nearly all actives have a fitted effect of over 55% in size. In outline: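 After a 4 hr settling period, 3T3 Gli1-Luc cells were treated with DMSO-dissolved chemicals and conditioned medium, kept 24 hr at 37C in 5% CO2, and assayed for viability by CellTiter-Fluor fluorescence following 1 hr reagent incubation.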

The target in assay [19] is Androgen receptor (Homo sapiens) (UniProt P10275). As to the kind of experiment: qHTS assay to identify small molecule antagonists of the androgen receptor (AR) signaling pathway using the MDA cell line in the presence of 0.5 nM R1881 (AID 1259243). Further: nearly all actives have a fitted effect of over 50% in size. An outline of the steps:
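Reporter cells cultured without CO2 receive test chemicals, then 0.5 nM R1881 final; after 16 hr at 37C, ONE-Glo is added and light output recorded.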

A short description of assay [20]: qHTS assay to identify small molecule phospholipidosis (PLD) inducers (AID 1259344; active means well fitted curve in the direction sought with a large enough effect; an effect the other way counts as inactive or inconclusive). In outline: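 HepG2 cells grown on collagen I take up LipidTOX Red while exposed to compound for 24 h; after fixation they are imaged at 20x and pit metrics are extracted.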

Androgen receptor (Homo sapiens), sequence (P10275 whole entry, looked up): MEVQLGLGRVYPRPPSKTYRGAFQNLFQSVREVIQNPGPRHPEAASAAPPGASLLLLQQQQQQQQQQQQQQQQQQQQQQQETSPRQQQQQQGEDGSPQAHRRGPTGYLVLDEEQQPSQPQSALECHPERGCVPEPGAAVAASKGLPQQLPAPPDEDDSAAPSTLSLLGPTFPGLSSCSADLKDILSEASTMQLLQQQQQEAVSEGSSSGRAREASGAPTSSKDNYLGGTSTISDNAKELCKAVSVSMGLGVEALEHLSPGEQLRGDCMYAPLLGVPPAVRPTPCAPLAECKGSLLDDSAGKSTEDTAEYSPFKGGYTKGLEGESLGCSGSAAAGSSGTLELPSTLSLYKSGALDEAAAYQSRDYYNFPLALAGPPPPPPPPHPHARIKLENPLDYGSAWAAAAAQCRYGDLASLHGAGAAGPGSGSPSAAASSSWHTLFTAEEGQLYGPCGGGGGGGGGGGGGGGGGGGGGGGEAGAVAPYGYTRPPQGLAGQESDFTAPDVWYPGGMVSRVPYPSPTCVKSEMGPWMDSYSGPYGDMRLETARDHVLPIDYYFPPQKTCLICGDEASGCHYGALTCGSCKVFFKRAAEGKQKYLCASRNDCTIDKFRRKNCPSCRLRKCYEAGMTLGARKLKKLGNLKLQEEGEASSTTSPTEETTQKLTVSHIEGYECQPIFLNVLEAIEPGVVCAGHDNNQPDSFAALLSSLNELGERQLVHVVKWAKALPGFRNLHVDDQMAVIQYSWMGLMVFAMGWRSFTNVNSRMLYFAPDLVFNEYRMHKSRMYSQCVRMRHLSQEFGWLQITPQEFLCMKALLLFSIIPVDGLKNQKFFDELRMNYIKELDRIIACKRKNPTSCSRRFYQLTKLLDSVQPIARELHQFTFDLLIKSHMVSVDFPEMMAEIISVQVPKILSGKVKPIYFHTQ
Estrogen receptor (Homo sapiens), sequence (P03372 whole entry, looked up): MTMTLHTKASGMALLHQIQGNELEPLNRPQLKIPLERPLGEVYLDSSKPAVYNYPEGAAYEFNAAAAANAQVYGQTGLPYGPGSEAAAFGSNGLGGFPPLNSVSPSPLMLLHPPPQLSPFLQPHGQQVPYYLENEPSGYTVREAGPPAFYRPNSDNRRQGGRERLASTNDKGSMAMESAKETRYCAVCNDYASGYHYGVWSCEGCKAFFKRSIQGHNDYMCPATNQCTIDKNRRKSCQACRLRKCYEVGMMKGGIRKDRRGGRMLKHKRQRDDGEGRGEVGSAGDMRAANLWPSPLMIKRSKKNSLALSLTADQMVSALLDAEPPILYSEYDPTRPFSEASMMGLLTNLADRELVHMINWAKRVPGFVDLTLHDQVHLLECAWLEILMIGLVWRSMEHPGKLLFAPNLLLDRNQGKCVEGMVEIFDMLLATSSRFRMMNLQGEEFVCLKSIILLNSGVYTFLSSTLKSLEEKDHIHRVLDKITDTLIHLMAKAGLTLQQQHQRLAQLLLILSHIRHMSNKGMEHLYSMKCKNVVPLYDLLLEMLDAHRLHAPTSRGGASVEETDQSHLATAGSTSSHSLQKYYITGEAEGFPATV

As for `CC(=O)Nc1cccc(N)c1`, the Potency entry in assay [1], in assay [2], in [3], in [4], in [5] and in [7] was “inactive” throughout. For the same compound, the Potency entry in assay [8], in assay [9], in assay [10], in assay [11], in assay [12] and in [13] was “inactive” in each case. In addition, the Potency result in assay [14], in assay [15], in [17] and in [18] was “inactive” each time. The compound was classed as inactive in [6] and in [16].
For `O=C1OC(=O)C2CC=CCC12` (stereo not drawn), the Potency result in assay [1], in assay [2], in assay [3], in assay [4], in [5] and in assay [7] was “inactive” each time. For the same compound, the Potency entry in assay [8], in [9], in assay [10], in assay [11], in [12] and in [13] was “inactive” throughout. The Potency result in [14], in [15], in [17] and in assay [18] was “inactive” each time. Besides, the call in assay [6] and in assay [16] was inactive.
For the compound `CCOCCn1c(N2CCCN(C)CC2)nc2ccccc21`, the Potency result in [1], in assay [2], in assay [3], in [4], in assay [5] and in assay [7] was “inactive” throughout. Also, the Potency entry in assay [8], in assay [9], in assay [10], in [11], in [12] and in assay [13] was “inactive” throughout. In addition, the Potency result in assay [19], in assay [20], in [17] and in assay [18] was “inactive” throughout. The call in assay [6] was inactive.
Turning to `C[C@H](N)C(=O)N[C@@H](C)C(=O)NC1[C@H]2CN(c3nc4c(cc3F)c(=O)c(C(=O)O)cn4-c3ccc(F)cc3F)C[C@@H]12` (stereo partly drawn), the Potency result in [1], in assay [2], in [3], in assay [4], in assay [5] and in assay [7] was “inactive” each time. In addition, the Potency result in [8], in [9], in assay [10], in [11], in assay [12] and in [13] was “inactive” in each case. The Potency entry in assay [19], in assay [17] and in assay [18] was “inactive” in each case. Besides, the outcome in assay [6] and in assay [16] was inactive.
Turning to `CCCC1CCOC(C)S1` (stereo not drawn), the Potency entry in assay [1], in [2], in [3], in [4], in assay [5] and in assay [7] was “inactive” in each case. Also, the Potency result in assay [8], in assay [9], in assay [10], in [11], in [12] and in assay [13] was “inactive” throughout. The Potency result in assay [19], in [14], in assay [15] and in [17] was “inactive” throughout. Also, the compound was classed as inactive in assay [6] and in assay [16].
On to `CCN(CC)CC(=O)OCC(=O)[C@@]1(O)CC[C@H]2[C@@H]3CCC4=CC(=O)CC[C@]4(C)[C@H]3[C@@H](O)C[C@@]21C`, for which the Potency in assay [1] was 1.9 µM (active); in [10] it was 1.07 µM (active). Moreover, the Potency result in assay [2], in assay [3], in [4], in assay [5], in assay [7] and in assay [8] was “inactive” throughout. The Potency result in assay [9], in [11], in [12], in assay [13], in assay [19] and in [14] was “inactive” each time. Besides, the Potency entry in [15], in assay [17] and in [18] was “inactive” throughout. The compound was called inactive in assay [6] and in assay [16].
As to `CCCCOc1ccc(N)cc1`, the Potency result in [1], in assay [2], in assay [3], in [4], in [5] and in [7] was “inactive” in each case. The Potency result in [8], in assay [9], in assay [10], in assay [11], in assay [12] and in assay [13] was “inactive” throughout. Also, the Potency entry in assay [14], in assay [15], in assay [17] and in [18] was “inactive” in each case. For the same compound, the compound was classed as inactive in [6] and in [16].
Take `O=C(O)c1ccc2cc(O)ccc2c1`: the Potency result in assay [1], in [2], in assay [3], in assay [4], in assay [5] and in [7] was “inactive” each time. For the same compound, the Potency result in [8], in assay [9], in [10], in [11], in assay [12] and in assay [13] was “inactive” in each case. In addition, the Potency entry in assay [14], in assay [15], in [17] and in assay [18] was “inactive” in each case. In addition, the compound was classed as inactive in assay [6] and in assay [16].
